Vaccinia mCherry: inhibitors of vaccinia virus infection (mCherry reporter signal) | Vaccinia virus mCherry reporter infection, fluorescence | Potency, µM (doses to about 36.5 µM), without a hit: at the highest dose activity change, negative = inhibition, most hits filed as inhibitors | 310,000 tested, 0.63% active | AID 720579; calls by dose curve; tested in A549 cells; also: nearly all actives have a fitted effect of over 35% in size
Pf growth 96h: inhibits malaria parasite growth, 96 h; 320,000 tested, 6.9% active; P. falciparum luciferase reporter growth, 96 h; Potency, µM (highest dose often 28.7 µM), without a hit: at the top dose activity change, negative = inhibition, most hits filed as inhibitors
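Compounds incubated with erythrocytes infected by luciferase-expressing P. falciparum (2% hematocrit, 0.05% parasitemia final) for 96 hours, 37 C in 5% CO2. Growth inhibition scored as decreased luciferase luminescence.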
AMA1 RON2 block: disrupts binding of P. falciparum AMA1 to RON2; AlphaScreen AMA1-biotinylated RON2 peptide binding; Potency, µM (highest dose often 58.2 µM), inactives show at the top dose activity change, negative = inhibition, usual class: inhibitors; 360,000 tested, 0.2% active; AID 720542;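 also: 0% = vehicle wells and -100% = peptide control; nearly all actives have a fitted effect of over 45% in size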
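AMA1 (3D7) with his tag at 25 nM final met compounds first, then biotinylated RON2 peptide at 25 nM; detection used donor plus acceptor beads, 10 µg/mL apiece, read by AlphaScreen after 30 min at room temperature.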
Pf growth 48h: inhibits P. falciparum growth in the first generation, 48 h; 310,000 tested, 5.9% active; P. falciparum luciferase growth in erythrocytes, 48 h; Potency, µM (series often up to 28.7 µM), inactives show at the highest dose activity change, negative = inhibition, most hits filed as inhibitors; AID 504832
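Here the parasites carry a stable luciferase gene and grow inside erythrocytes in Albumax-based RPMI medium with compound for one erythrocytic cycle. Activity is scored as loss of luminescent signal.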
VACV Venus inh: vaccinia inhibition (Venus reporter). AID 720580. 330,000 tested, 0.46% active. Potency, µM (top dose mostly 36.5 µM), without a hit: at the top dose activity change, negative = inhibition, hits mostly inhibitors. Vaccinia virus Venus reporter expression, fluorescence; calls by dose curve; tested in A549 cells; also: nearly all actives have a fitted effect of over 30% in size
Active calls of the source: *; i = inactive; ? = inconclusive; . = no result shown; [ ] = remark or other dose. A selection: hits, their analogues and other compounds. The true share with any hit is near 8.7%. Unless noted, calls follow the shape of the dose curve; as a rule, active = well fitted curve in the direction sought with a large enough effect; inconclusive = small, poorly fitted or top-dose-only effect, or another doubt; inactive = no such curve, though single readings can be large; an effect the other way counts as inactive or inconclusive. Unless noted, % is scaled to controls: 0 for no effect and ±100 for the full control effect; potency is read from the fitted curve at half-maximal effect.

SMILES	Vaccinia mCherry	Pf growth 96h	AMA1 RON2 block	Pf growth 48h	VACV Venus inh
CN(C)[C@@H]1C(=O)C(C(N)=O)=C(O)[C@@]2(O)C(=O)C3=C(O)c4c(O)cccc4[C@@](C)(O)C3C[C@@H]12 (stereo partly drawn)	-10%	2.1µM*	?	7.4µM*	-24%
COc1cc(COc2ccc3c(C)c(Cc4ccccc4)c(=O)oc3c2)cc(OC)c1OC	-11%	?	6%	8.3µM*	9%
Cc1ccc(OCCCCN2CCc3ccccc3C2)c(C)c1	?	-35%	-1%	-33%	-20%
O=C(Nc1cccc2ccccc12)c1nn(C23CC4CC(CC(C4)C2)C3)cc1[N+](=O)[O-]	.	0.93µM*	-9%	?	.
COc1ccc2c(c1)OC/C(=C\c1ccc(OC)c(O)c1)C2=O	i	.	.	.	?
Cc1ccc(N(CCC#N)C(=O)CCl)cc1C	-7%	?	-5%	9.3µM*	-20%
COc1cccc(N2C(=O)C(CC(=O)Nc3ccc(F)cc3)N(CCC3=CCCCC3)C2=O)c1 (stereo not drawn)	-15%	.	.	.	-25%
Cc1cc(-c2ccccc2)cc(-c2ccccc2)[n+]1CCc1ccccc1	?	0.52µM*	4%	0.47µM*	?
COc1cccc(Nc2nc(C(N)CCc3ccccc3)cs2)n1 (stereo not drawn)	9%	.	8%	.	-16%
CCCc1ccc(/C=C2\C(=O)c3ccccc3C(O)=C2C(=O)OCC)cc1	.	?	.	4.7µM*	.
COc1cc(C2SCC(=O)N2Cc2ccccc2)ccc1O (stereo not drawn)	.	9.3µM*	-6%	2%	.
COc1ccc(-c2nn(-c3ccccc3)cc2CO)cc1OC	.	-12%	0%	13µM*	.
CCn1cc(/C=N\NC(=O)c2cc(-c3ccccc3OC)nc3ccccc23)c(C)n1	-19%	1.9µM*	6%	1.7µM*	-3%
CCC(C)NC(=O)c1ccccc1NC(=O)C1COc2ccccc2O1 (stereo not drawn)	.	?	5%	1.2µM*	.
CCOC(=O)COc1ccc([N+](=O)[O-])cc1-c1ccnc2cc(-c3ccc(Cl)cc3)nn12	-17%	.	.	.	-16%
O=C(O)CN1C(=O)/C(=C\c2cn(-c3ccccc3)nc2-c2ccccc2)SC1=S	-16%	?	-14%	-47%	-18%
Cc1ccc(NC(=O)c2cc3c(=O)n(Cc4ccco4)ccc3nc2C)cc1C	-3%	.	.	.	-8%
CCC12CN(C(=O)c3ccco3)CC(CC)(CN(C(=O)c3ccco3)C1)C2=O	-9%	-15%	-11%	?	-10%
CCOC(=O)N1CCN(C(=O)c2ccc3c(c2)NC(=O)/C(=C\c2cccc(C)c2)S3)CC1	.	?	7%	?	.
CCN(CC)CCNC(=O)c1ccc2c(c1NCCO)C(=O)c1ccccc1C2=O	.	4.7µM*	-16%	2.6µM*	.
CC1(C)NC(=O)N(CCOCCOc2ccc3ccccc3c2Br)C1=O	.	3.7µM*	-4%	.	.
Cc1nc(Sc2ccccc2)c(C#N)c(C)c1[N+](=O)[O-]	?	?	-27%	7.4µM*	-16%
COc1ccc(OCC(O)Cn2c(NCCO)nc3c2c(=O)n(C)c(=O)n3C)cc1 (stereo not drawn)	-5%[7.34 µM]	.	.	.	-9%[7.34 µM]
CSc1nsc(/C=C/Nc2ccc(F)cc2)c1C#N	-6%	6.6µM*	25%	-23%	9%
CCOC(=O)C1=C(CSc2nc3ccccc3s2)NC(=O)NC1c1cccc([N+](=O)[O-])c1 (stereo not drawn)	-29%	?	-1%	5.9µM*	?
SMILES	Vaccinia mCherry	Pf growth 96h	AMA1 RON2 block	Pf growth 48h	VACV Venus inh
O=C(C1CC12CCN(Cc1cccc3cccnc13)CC2)N1CCN(Cc2cccs2)CC1 (stereo not drawn)	-11%	.	.	.	-5%
CCOC(=O)C1=C(CNCc2ccc(C)cc2)NC(=O)NC1c1cc(C)ccc1C (stereo not drawn)	.	3.3µM*	9%	.	.
Cc1ccc(C(O)(CNCc2ccccc2)c2ccccc2)cc1 (stereo not drawn)	.	?	-6%	?	.
COc1ccc(-c2nc(C#N)c(NC(C)c3ccccc3)o2)cc1OC (stereo not drawn)	.	?	-13%	15µM*	-29%
Cc1ccc(CSc2nc3ccc(NC(=O)C(C)C)cc3s2)cc1	i	.	.	.	-6%
CCCSc1ncc(Cl)c(C(=O)NCc2ccc(OC)cc2)n1	-13%	.	.	.	-16%

Compound activity deposited in PubChem by National Center for Advancing Translational Sciences (NCATS).
